Assay outcomes as filed in PubChem.
Hits are enriched below; roughly 4% of the tested compounds scored in any of these assays.
TRHR ag – agonists of human TRH receptor; AID 493084; activation, % at 2 µM; 0.18% of 360,000 active; TRHR cells, calcium flux fluo-8, FDSS agonist mode; P34981; further: 0% is about no effect
Target sequence (P34981 whole entry, looked up): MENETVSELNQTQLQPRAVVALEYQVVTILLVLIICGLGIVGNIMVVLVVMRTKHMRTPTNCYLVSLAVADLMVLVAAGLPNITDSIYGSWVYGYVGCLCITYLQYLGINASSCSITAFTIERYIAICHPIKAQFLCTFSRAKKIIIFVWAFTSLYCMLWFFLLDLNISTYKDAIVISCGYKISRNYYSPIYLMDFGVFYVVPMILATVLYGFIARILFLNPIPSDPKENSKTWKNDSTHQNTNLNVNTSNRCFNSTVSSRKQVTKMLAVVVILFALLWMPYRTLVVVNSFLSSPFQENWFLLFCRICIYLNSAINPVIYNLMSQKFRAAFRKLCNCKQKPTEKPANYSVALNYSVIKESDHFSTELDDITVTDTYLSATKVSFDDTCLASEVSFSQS
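Steps: seed TRHR cells overnight; add fluo-8 no-wash Ca dye, RT 30 min–1.5 h; record 10 s baseline; pin-transfer compounds; monitor fluorescence 1 cycle/s for the agonist window. Calcium increases flag candidate agonists.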
GRP78 ERSR act – inducers of ER stress response in human glioma cells; Potency, µM, without a hit: at the highest dose activation, actives largely listed as activators; U87-MG GRP78 promoter luciferase reporter, 16 h; AID 602332; 0.02% of 420,000 active; active means well fitted activation curve with a large enough effect; further: potency means the concentration at half of the fitted maximal effect; series mostly up to about 76 µM; % of control where 0% means no effect; nearly all actives have a fitted effect of over 35% in size
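Stably transfected U87-MG human glioma cells carrying a GRP78-based luminescent sensor were seeded at 1000 cells/well, pin-dosed with compounds and incubated 16 h. Luciferase reagent was then added, and end-point luminescence was read after 10 min at room temperature.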
D1 PAM – enhances dopamine response at the human D1 receptor | AID 504651 | 0.036% of 360,000 active | P21728 | potentiation, % at 10 µM | HEK293 TREx D1 cells, calcium flux, dopamine EC20 potentiation; in the data active means potentiation above about 30%; further: 0% is about no effect
TRHR enhancer – allosterically enhances the human TRH receptor | P34981 | AID 493056 | TRHR cells, fluo-8 calcium fluorescence, EC20 TRH enhancement | enhancement, % at 2 µM | 0.66% of 360,000 active; in the data active means enhancement above about 30%; further: 0% is about no effect
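TRHR-expressing cells loaded with fluo-8 calcium dye were read kinetically (ex 480/em 530) during compound addition, then stimulated with an EC20 of TRH (10 nM final). Enhancement of the Gq-mediated intracellular calcium response was scored.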
D1 antagonist – human D1 dopamine receptor antagonism; P21728; HEK293 TREx D1 cells, calcium flux, dopamine EC80; hits give low values; activity change, negative = inhibition, % at 10 µM; 3.2% of 360,000 active; AID 504652; in the data active means activity change below about -30%; further: on the % scale 0 is the no-effect control and ±100 the full control effect
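Antagonism measured as reduced calcium response to an EC80 dopamine addition following 180 s compound pre-read; cells were inducible HEK293 Trex D1 plated overnight at 30 C, read kinetically at 1 cycle/sec.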
D1 agonist – activates the human D1 dopamine receptor | P21728 | HEK293 T-REx D1 cells, calcium flux, agonist mode | activation, % at 2 µM | 1% of 360,000 active; further: 0% is about no effect
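Tetracycline-induced HEK293 TREx D1 cells, force-coupled to calcium signalling, were dye-loaded with a no-wash calcium kit. Compound was pin-added after a 10 s baseline. Fluorescence was read kinetically at 1 cycle/s for 180 s, with calcium rises flagged as agonism.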
The depositor's hits bear a star; x = not tested or not shown. Unless noted, no stated cut-off is given here; in the data, active means activation above about 30%; inactive means the rest.

SMILES	TRHR ag	GRP78 ERSR act	D1 PAM	TRHR enhancer	D1 antagonist	D1 agonist
COc1ccc(Cn2nnc(C(=O)Nc3ccc4c(c3)OCCO4)c2N)cc1Br	0.0	0.6%	-1.0	4.2	3.7	4.1
CC1CCCC(C)N1CC(O)COC1CCC(C(C)(C)C)CC1 (configuration not stated)	5.8	-2.4%	-8.1	-7.1	24.6	31.0*
COC(=O)CN1C(=S)N(c2ccc(OC)cc2)C(=O)/C1=C/c1cccs1	-0.6	-2.9%	-10.4	-1.1	-19.0	0.5
O=C(NC1CCCCC1)C(=O)N(Cc1cccnc1)C(C(=O)NCc1ccco1)c1ccccc1 (configuration not stated)	-0.1	x	-1.4	3.3	-35.2*	0.8
O=C(CSc1nccc(=O)[nH]1)NCc1ccc2c(c1)OCO2	0.3	-2.3%	2.5	3.0	-35.1*	1.6
COc1ccccc1N1CCN(C(=O)CSc2nc3ccccc3nc2N2CCCCC2)CC1	0.2	-2.1%	7.8	-1.3	20.1	4.1
C/C(=N\NC(=O)CNc1ccc(F)cc1)c1cc2ccccc2o1	-0.7	7.1%	-5.5	-4.5	-39.6*	1.6
Oc1cccc(NC(=S)N=Nc2c(O)[nH]c3ccccc23)c1	-3.5	1.7%	-19.3	18.4	-31.2*	7.2
COc1ccc(Nc2ncnc3c2cnn3-c2cccc(C)c2)cc1OC	-0.6	-3.0%	-8.7	1.4	-2.7	-0.3
CC1(C)CC(=O)C([N+](=O)[O-])=C(NCCCO)C1	-1.1	-2.9%	-3.6	3.3	5.8	1.3
O=C(CSc1nc(O)c(Cc2ccccc2)c(=O)n1-c1ccccc1)N1CCOCC1	-3.3	-1.2%	-1.2	-3.2	0.9	2.0
O=C(O)CCNC(=O)/C(=C\C=C\c1ccccc1)NC(=O)c1ccccc1	1.3	-4.1%	-2.9	1.9	1.4	3.7
Cc1ccc(CNC(=O)CCn2cc(-c3ccc(F)cc3)nc2-c2ccncc2)cc1	-0.5	-2.0%	-7.0	-3.3	3.9	-0.5
O=C(CC1SC(N2CCCCC2)=NC1=O)Nc1cccc(C(F)(F)F)c1 (configuration not stated)	-0.7	-7.0%	-3.5	3.5	-33.8*	1.0
CCCn1c(N)c(Sc2ccc(C)cc2)c(=O)n(CCC)c1=O	-0.3	-1.7%	-0.9	-0.4	7.3	2.8
Cc1ccccc1Nc1sc(C(=O)c2ccc3c(c2)OCO3)c(N)c1S(=O)(=O)c1ccccc1	0.7	-2.5%	1.6	1.0	0.0	5.6
COc1ccc(OC)c(NC(=O)C(=O)NNC(=O)C23CC4CC(CC(C4)C2)C3)c1	8.5	0.1%	11.2	-0.3	0.4	40.0*
CC(C)(C)C(=O)NC(=S)Nc1ccc(Cc2ccncc2)cc1	0.6	0.6%	-1.5	3.1	-2.6	13.9
S=C(NCCc1ccc(Cl)cc1)NC1CCCCC1	2.5	0.0%	-7.7	-4.3	-41.0*	17.3
Cc1ccccc1N=C1NC(=O)C(CO)(CO)S1	0.3	-1.1%	-4.0	-1.3	-35.7*	2.0
CCOc1ccc(NC(=S)N=Nc2c(O)[nH]c3ccccc23)cc1	1.8	-2.5%	-8.9	-8.7	-6.4	0.2
O=c1[nH]c(SCc2ccc([N+](=O)[O-])cc2)nc2c1CCCC2	0.6	x	-2.0	0.3	7.1	2.5
CSCCC(NS(=O)(=O)c1ccc2c(c1)oc(=O)n2C)C(=O)N1CCN(c2cccc(Cl)c2)CC1 (configuration not stated)	0.5	-3.1%	-6.3	37.9*	0.2	10.0
COc1ccc(Cn2c(-c3ccc(C)cc3)nc3c(c(=O)c4ccccc4n3C)c2=O)cc1	-0.6	3.1%	3.1	-3.8	-0.2	39.0*
O=C(NCCCn1ccnc1)c1cc2ccccc2oc1=O	0.3	2.4%	-4.3	7.1	0.4	1.3
SMILES	TRHR ag	GRP78 ERSR act	D1 PAM	TRHR enhancer	D1 antagonist	D1 agonist
CCCn1c(=O)c2sccc2n2c(CCCC(=O)NC3CCC(C)CC3)nnc12 (configuration not stated)	-0.3	-0.6%	8.9	36.7*	-7.0	-0.2
CC1CCCN(CC(O)COCC2COc3ccccc3O2)C1 (configuration not stated)	0.1	-4.6%	0.0	3.8	-0.9	-0.5
O=C(c1ccco1)N1CCN(S(=O)(=O)c2ccc3c(c2)CCN3C(=O)C2CC2)CC1	0.2	0.1%	-1.6	0.7	-46.6*	-0.9
O=C(O)[C@@H]1CCCN1C(=O)COc1ccc2c3c(c(=O)oc2c1)CCC3	0.5	-2.6%	2.3	-1.5	-0.2	6.9
CCOC(=O)c1ccc(NC(=O)Nc2cc3c(cc2N2CCCC2)n(C)c(=O)n3C)cc1	0.1	-10.2%	-4.8	3.0	-31.8*	1.6
COc1ccc(C(=O)N2CCN(C(=O)C3COc4ccccc4O3)CC2)cc1OC (configuration not stated)	0.6	-4.0%	0.1	-6.1	6.6	2.3
CC1CCCCN1C(=O)COC(=O)c1n[nH]c2ccccc12 (configuration not stated)	-0.3	1.0%	-8.2	-0.2	2.1	1.8
COC(=O)C1=C(C)N(C)C(=O)NC1c1cc(Cl)cc(Cl)c1OC (configuration not stated)	-0.8	-0.1%	-2.9	10.3	-28.7	5.8
O=C(CSc1cccc[n+]1[O-])CSc1cccc[n+]1[O-]	0.9	-0.7%	-0.4	5.7	-3.0	0.8
Cc1nn2c(N3CCN(CCO)CC3)c3c(nc2c1-c1ccccc1)CCCC3	-0.8	-1.6%	-2.0	-7.8	-65.8*	9.5
O=C(CNC(=O)Cc1cccc2ccccc12)NCc1ccccc1F	-1.9	-5.6%	-3.1	-1.5	8.9	4.8
CC1Oc2ccc(C#N)cc2N(Cc2ccc(F)cc2)C1=O (configuration not stated)	x	0.0%	x	x	x	x
O=C(CCc1c[nH]c2ccccc12)OCC(=O)N1CCN(S(=O)(=O)c2ccccc2)CC1	-0.4	-5.1%	-0.4	-3.8	-11.4	5.1
Clc1ccc(SCCOCCN2CCCCC2)cc1	0.3	-1.1%	-4.0	-4.5	9.4	18.5
O=C(O)c1ccccc1-c1nc2ccccc2c(=O)[nH]1	1.0	-0.1%	5.0	15.2	-39.8*	-0.9
O=C(OCc1cn([C@@H]2CN(C(=O)c3cccs3)[C@@H](c3ccccc3)C[C@H]2O)nn1)c1ccccc1	x	-8.6%	x	x	x	x
CCCSCCCNC(=O)c1cc2n(n1)CCCN(Cc1ccc(C)cc1)C2=O	-0.6	-3.4%	-0.2	3.8	-8.2	55.7*
Cc1ccccc1NC(=O)Cn1c(=O)n(Cc2ccccc2)c(=O)c2sc3ccccc3c21	1.0	-2.8%	1.3	0.1	-37.4*	-0.7
CCOc1ccc(C(=O)/C=C/c2cc(OC)c(OC)c(OC)c2)cc1	-0.9	5.0%	-2.9	2.7	-49.5*	1.4
CCCCCCCn1c(=O)c(C(=O)OC)c(N)c2ccccc21	0.3	-9.2%	-8.6	-6.6	-15.9	42.4*
CCCCc1ccc(C(=O)Nc2ccc3nc(N(CC)CC)cc(C)c3c2)cc1	0.3	-3.8%	-0.6	-2.5	9.5	1.1
O=C(Nc1ccncc1)Nc1cccc(Cl)c1	0.7	1.8%	-14.6	5.9	-23.0	13.5
O=C(N/N=C/c1ccccc1Cl)C1CC1	0.1	-2.0%	-12.3	-2.8	8.4	-0.1
